From ChEMBL document CHEMBL3988442, “University of Dundee, Small-Polar-MMV Screening Library” (2021)
Hit rate of the full screen: of about 48,000 compounds, about 13,000 (27%) showed an effect of 50% or more. This is one part of the list.

system: Wolbachia pipientis; experiment: Anti-Wolbachia Cell-Based Screen; format: functional; parameters: scale not given: in the data most compounds retested in dose-response had high values; details: 5 µM

| Compound | Percent Effect [%] |
| --- | --- |
| Cc1c(CC(=O)N2CCN(CC(F)(F)F)CC2)nnn1-c1ccccc1 | -7.021 |
| Cn1cc(CN2CCC[C@]3(C[C@H](Oc4ccccn4)CO3)C2)cn1 | 94 |
| Cc1nccc([C@@H]2C[C@@H]3CCN(Cc4cccs4)C[C@H]3O2)n1 | 0.9996 |
| Cl.O=C(Cc1ccc(F)cc1)N1CCN(CC(O)C2CC2)CC1 (centres undefined) | -12.59 |
| COCC1CC2(CCN(c3ccc(C)nn3)CC2)CN1C(C)C.O=C(O)C(F)(F)F (centres undefined) | 99.94 |
| c1cnc(Nc2ccc(C3CCCCN3)cn2)cn1 (centres undefined) | 123.5 |
| COCCNC(=O)c1cn(C(C)(C)C)c2ncccc12 | 1.004 |
| CC(C)N(C)Cc1cncc2c1CCN(Cc1ccoc1)C2.Cl.Cl.Cl | 91.96 |
| COCCN1CCCC12CCN(c1ncccn1)CC2.O=C(O)C(F)(F)F | -7.716 |
| O=C(O)C(F)(F)F.O=C(O)C(F)(F)F.O=C1N(c2ccsc2)CCC12CCCN(Cc1ccccn1)C2 (centres undefined) | 2.891 |
| O=C(C1CC(=O)N(c2ccccc2Br)C1)N1CCC2(CC1)OCCO2 (centres undefined) | -9.549 |
| CCC(O)Cn1cc(C2=CCN(Cc3cc(O)nc(C)n3)CC2)cn1 (centres undefined) | 5.407 |
| Cc1ccc2c(n1)N(C)CCN(Cc1ccco1)C2.O=C(O)C(F)(F)F.O=C(O)C(F)(F)F | -3.328 |
| CCCS(=O)(=O)N1CCOC2(CCCN(Cc3ccccn3)C2)C1.O=C(O)C(F)(F)F (centres undefined) | 106.1 |
| Cc1cc(C(=O)N2CCC3(CCN3Cc3ccc(F)cc3)C2)no1.O=C(O)C(F)(F)F (centres undefined) | -18.68 |
| CN1CCN(S(C)(=O)=O)Cc2cccnc21 | 126.5 |
| O=C(O)C(F)(F)F.O=C(O)C(F)(F)F.O=S(=O)(c1cccnc1)N1C[C@@H]2COC[C@]2(CN2CCOCC2)C1 | -9.184 |
| O=C(Nc1cccnc1)[C@H]1C[C@@H]2CCN(Cc3nccs3)C[C@@H]2O1.O=C(O)C(F)(F)F.O=C(O)C(F)(F)F | 21.14 |
| CN1CCN(c2ccc(F)cc2C(N)=O)CC1 | 129.8 |
| Cc1noc(C)c1CN1C[C@@H]2CC(F)(F)C[C@@H]2C1.O=C(O)C(F)(F)F | 103.5 |
| Clc1cc(CN2CCCN3CCCC3C2)c2ncccc2c1 (centres undefined) | -2.153 |
| CCN1C(=O)C2(CCN(CCN(C)C)CC2)c2ccccc21.O=C(O)C(F)(F)F.O=C(O)C(F)(F)F | 97.23 |
| Cc1noc(C)c1CN1CCCC2(C1)CN(c1nccs1)CCO2.O=C(O)C(F)(F)F (centres undefined) | -6.248 |

| Compound | Percent Effect [%] |
| --- | --- |
| COCCN1CCC2(CCCN(c3ncc(F)cn3)C2)C1 (centres undefined) | 7.957 |
| CCCN1CCN(Cc2nccn2CC)C(C)C1 (centres undefined) | -20.72 |
| Nc1ncccc1CN1C[C@@H]2CC[C@H](C1)N(CC1CC1)C2=O | 7.202 |
| Fc1cnccc1CN1CCC2(CCNCC2)C1 | -4.399 |
| CS(=O)(=O)Cc1nc(CN2CC=C(c3ccccc3)CC2)cs1 | 9.315 |
| Cc1cccc(CO[C@@H]2C[C@H]3CN(c4ncccn4)CCN3C2)n1.O=C(O)C(F)(F)F.O=C(O)C(F)(F)F.O=C(O)C(F)(F)F | -11.39 |
| O=C(Cn1ccc2c(Cl)cccc21)N1CCC2(CC1)OCCO2 | 11.16 |
| CCN(CC)C[C@H]1CN2CC[C@H]1C[C@@H]2CNC(=O)c1ccco1 | -16.25 |
| COCCn1cncc1Cn1ncc2ccccc2c1=O | 103.5 |
| Cc1ccsc1CN1C[C@@H]2CN(Cc3cccnc3)CCO[C@@H]2C1.O=C(O)C(F)(F)F.O=C(O)C(F)(F)F.O=C(O)C(F)(F)F | 13.17 |
| C[C@@H]1CN2C[C@H](O)CC2CN1Cc1ccncc1 (some centres undefined) | 148.8 |
| CCc1ocnc1C(=O)N1CCC2(CC1)OCC(C)O2 (centres undefined) | -17.17 |
| Cn1ccnc1CN1CC2(CCN(Cc3ccncc3)C2)C1 | -5.589 |
| Cc1nc(CN2CCC23CCN(C(=O)c2ccncc2)CC3)cs1 | -6.735 |
| Cc1ccc(N2CCO[C@H]3CN(Cc4ccccn4)C[C@H]32)nn1.O=C(O)C(F)(F)F.O=C(O)C(F)(F)F.O=C(O)C(F)(F)F | -12.44 |
| CN(C)CCN1C(=O)C2(CCN(CC3CC3)CC2)c2ccccc21.O=C(O)C(F)(F)F.O=C(O)C(F)(F)F | 113.1 |
| CC(C)OCCNC1(c2ccc(Cl)cc2)CCOCC1 | 3.7 |
| Cc1cccc(CN2CC[C@H]3[C@H]2CCN3C(=O)c2cnn(C)c2)n1.O=C(O)C(F)(F)F.O=C(O)C(F)(F)F | -8.772 |
| Cn1cc(CN2C[C@H]3CCC[C@@]3(COc3ccccn3)C2)cn1.O=C(O)C(F)(F)F.O=C(O)C(F)(F)F | 101.4 |
| CCOc1ccc(C2SCC(=O)Nc3c2c(=O)[nH]n3C(C)C)cc1 (centres undefined) | 112 |
| CCCn1ncc(CN2CCCC(C(=O)c3ccc(Cl)cc3C)C2)c1C (centres undefined) | -13.45 |
| CC(C)N1CCC2(CC1)C(=O)N(c1cccnc1)c1c(F)cccc12.Cl | -0.101 |
| O=S(=O)(NC[C@H]1C[C@@H]2CCN1C[C@@H]2CN1CCOCC1)c1ccccc1 | -10.01 |

| Compound | Percent Effect [%] |
| --- | --- |
| CO[C@@H]1CCN(Cc2cccs2)[C@@H]2CN(Cc3ccncc3)C[C@@H]21.O=C(O)C(F)(F)F.O=C(O)C(F)(F)F.O=C(O)C(F)(F)F | 96.91 |
| CCn1ccnc1CN1CCCN(C(=O)Cc2ccc(F)cc2)CC1 | 115.9 |
| OCCN1CCOC2(CCCN(c3ncccn3)C2)C1 (centres undefined) | 10.98 |
| NC(=O)CN1CCCN(C(=O)Cc2ccc3c(c2)OCO3)CC1 | -4.573 |
| CC(=O)N1CCC2(CC1)NC(=O)[C@H]1CN(Cc3cccnc3)C[C@H]12 | -21.72 |
| COc1c(CNCCc2c[nH]c3ccccc23)c(C)nn1C | 86.16 |
| CCNC(=O)CCC(=O)NC(C)Cc1ccccc1Br (centres undefined) | 15.31 |
| Cc1cc(N2CCC(NC(C)Cc3ccsc3)CC2)nc(C)n1 (centres undefined) | 1.122 |
| CC(C)CN1CCNC(=O)C12CCN(C(=O)c1ccccn1)CC2 | -2.981 |
| O=C(N1CCCC1)N1C[C@@H]2CCNC[C@@H]21 | -24.15 |
| CCNC(=O)c1cn(C(C)(C)C)c2ncccc12 | 133.4 |
| CCN1CCN(C(=O)c2cn(Cc3ccccc3)c3ncccc23)CC1 | 118.7 |
| CCc1nc(CNC(C)Cn2cccn2)cs1 (centres undefined) | 2.575 |
| O=C(O)C(F)(F)F.O=C(O)C(F)(F)F.O=C1CC[C@@H]2[C@@H](CCN2Cc2ccncc2)N1c1ccccc1 | -23.66 |
| O=C(O)C(F)(F)F.O=C(O)C(F)(F)F.c1ccc(CN2C[C@H]3CCC[C@@]3(COCC3CC3)C2)nc1 | 8.685 |
| CC(C)N1CCO[C@H]2CN(C(=O)Cc3cccs3)C[C@H]21.O=C(O)C(F)(F)F | 10.95 |
| C[C@H]1CN2C[C@H](O)CC2CN1Cc1ccncc1 (some centres undefined) | 120.2 |
| Cc1cccnc1CC(C)N(C)Cc1cccs1 (centres undefined) | -8.458 |
| CN1CCN(Cc2ccoc2)Cc2cccnc21 | -15.03 |
| N#Cc1ccc(NC2CCN(c3ncccn3)CC2)cc1Cl | -9.238 |
| CCN1CCN(Cc2csc(C(C)C)n2)CC1 | -0.2652 |
| CO[C@H]1CN(Cc2ccc(C)o2)[C@@H]2CCCO[C@H]12.O=C(O)C(F)(F)F | -4.054 |
| Cc1nocc1C(=O)N1CCOC2(COCCN(CC3CC3)C2)C1 (centres undefined) | 116 |

| Compound | Percent Effect [%] |
| --- | --- |
| CC(C)(C)c1cc(=O)[nH]c(C2(N)CCCCC2)n1.Cl | -23.57 |
| Cc1noc(C)c1CN1CCCC2(CCN(C(=O)C3CC3)C2)C1 (centres undefined) | 106.9 |
| CC(Cc1cccc(Cl)c1)NC(=O)NCc1ncnn1C (centres undefined) | -5.872 |
| COCCN1CCN(S(C)(=O)=O)Cc2ccc(C)nc21.O=C(O)C(F)(F)F | 1.772 |
| O=C(c1ccc[nH]1)N1CCCC2(CCCN2Cc2cccnc2)C1 (centres undefined) | 22.1 |
| O=C(O)C(F)(F)F.O=C(O)C(F)(F)F.O=C(O)C(F)(F)F.c1ccc(CO[C@@H]2CN(Cc3cccnc3)[C@@H]3COC[C@@H]32)nc1 | 110.7 |
| O=C(O)C(F)(F)F.O=C(O)C(F)(F)F.c1cncc(COC[C@H]2CC[C@H]3[C@H](CCN3Cc3nccs3)O2)c1 | 8.415 |
| Cc1ccc(-c2noc(CC[C@@H]3CCCN4CCCC[C@H]34)n2)nn1 | -24.46 |
| COc1cccc(C2SCC(=O)Nc3ccsc32)c1OC (centres undefined) | -5.826 |
| COCCN1CCN(Cc2ccco2)Cc2ccc(C)nc21.O=C(O)C(F)(F)F.O=C(O)C(F)(F)F | -4.487 |
| CCCc1nc(N2CCCC3(CCNC3)C2)c2cnn(C)c2n1 (centres undefined) | -0.0368 |
| O=C(O)C(F)(F)F.O=C(O)C(F)(F)F.c1ccc(OCC2C[C@@H]3[C@@H](C2)OCCN3CC2CCOCC2)nc1 (some centres undefined) | 96.17 |
| Cn1cc(CN2C[C@H]3CCC[C@@]3(COc3cccnc3)C2)cn1 | 95.98 |
| CCn1ccnc1CN1CCCN(C(=O)Cc2ccc(C)cc2)CC1 | 110.8 |
| O=C(O)C(F)(F)F.c1cnc(N2CCOCC3(CN(Cc4ccsc4)CCO3)C2)nc1 (centres undefined) | -6.179 |
| CN1CCO[C@@H]2CN(S(=O)(=O)c3cccnc3)C[C@@H]2C1.O=C(O)C(F)(F)F.O=C(O)C(F)(F)F | 131.4 |
| CC(C)N1CCC(N(C)c2ccnc(N(C)C)n2)CC1 | 15.64 |
| CCN1CCCC12CCCN(c1ncccn1)C2.O=C(O)C(F)(F)F (centres undefined) | 1.763 |
| c1c[nH]c2nc(C3CCNCC3)nc-2c1 | 118.5 |
| O=C(NC[C@H]1C[C@@H]2CCN1C[C@@H]2CN1CCOCC1)Nc1ccsc1 | 0.8179 |
